Screens (PubChem BioAssay)
SKKanGAS inh: S. pyogenes SKKanGAS growth inhibitors in kanamycin, primary screen, streptokinase expression inhibitor project, SKKanGAS strain, BacTiter-Glo luminescence; inhibition, % at 7.5 µM; 300,000 compounds, 1.3% hits; 6 h;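 active means mean replicate score, as percent of positive control median, at least 50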;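 further: strain carries kanamycin resistance gene driven by streptokinase promoter and grows in 40 µg/ml kanamycin; loss of luminescence reflects streptokinase promoter inhibition or plain growth inhibition; 0% = median of DMSO wells and 100% = positive control at its reference dose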
tim10-1 inh: growth inhibitors of tim10-1 mutant yeast, primary screen, luminescence, uHTS; S. cerevisiae tim10-1 ts strain growth, BacTiter-Glo, 24 h; inhibition, % at 20 µM; 330,000 compounds, 2.2% hits; AID 463190, 2010;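 active means inhibition of at least 40%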;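 further: mutant grown at 25 °C; 0% = DMSO wells with yeast and 100% = wells holding no yeast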
PfHsp90 yeast 2: growth inhibition of PfHsp90-expressing yeast, primary screen, antimalarial PfHsp90 inhibitor project, S. cerevisiae, BacTiter-Glo luminescence, single point, set 2. BacTiter-Glo ATP, 48 h; yeast lacking PDR1 and PDR3 efflux regulators. inhibition, % at 9.4 µM. 310,000 compounds, 0.32% hits. AID 504621, 2011;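 active means every replicate shows inhibition above about 80%, whatever the replicate mean, limit read from the data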;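 further: 0% = DMSO neutral controls and 100% = 20 µM radicicol positive controls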
V-ATPase pHluor: regulators of yeast V-ATPase proton pumping, primary screen, pHLuorin cytosolic pH fluorescence; response, % at 10 µM; S. cerevisiae; AID 504577, 2011; 350,000 compounds, 0.37% hits; in the data active means response mostly above about 7.3%, no sharp cut-off; inactive means mostly below about 5.4%; further: actives read high
TIM10 inh: growth inhibitors of isogenic TIM10 control yeast, primary screen, counter-screen for tim10-1 yeast inhibitor project, luminescence, uHTS; S. cerevisiae TIM10 strain growth, BacTiter-Glo luminescence, 24 h; inhibition, % at 10 µM; 330,000 compounds, 1.4% hits; AID 463195, 2010;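 active means inhibition of 40% or more at the single tested concentration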;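 further: wild-type TIM10 isogenic control strain grown at permissive 25 °C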
tim23-1 inh: growth inhibitors of tim23-1 mutant yeast, primary screen, luminescence, uHTS. AID 463212, 2010. 330,000 compounds, 1.3% hits. inhibition, % at 20 µM. S. cerevisiae tim23-1 growth, BacTiter-Glo luminescence, 24 h;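 active means growth inhibition of the mutant yeast at or above 50%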;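 further: temperature-sensitive mutant grown at 25 °C; plate controls were DMSO-treated mutant yeast for no effect and medium wells lacking yeast for full effect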
Active calls of the source: *; ? = inconclusive; nt = not tested or not shown. Sampled rows, rich in hits. Any-hit rate of the full collection: about 4.6%.

SMILES	SKKanGAS inh	tim10-1 inh	PfHsp90 yeast 2	V-ATPase pHluor	TIM10 inh	tim23-1 inh
Cc1ccc(S(=O)(=O)NCCCCCC(=O)Nc2c(C)n(C)n(-c3ccccc3)c2=O)cc1	11	6	7	-2	6	16
CCC(C)Sc1cc(-c2nc3ccccn3c2NC2CCCCC2)ccc1OC (stereo not drawn)	87*	40	14	0	2	3
COC(=O)c1sc(S(=O)(=O)N2CCCCC2C)c(C(=O)OC)c1C (stereo not drawn)	nt	14	15	-1	19	41
CN(C)c1ccc(C(=O)Nc2nnc(-c3ccc(Cl)cc3)o2)cc1	91*	3	-67	-1	17	7
Nc1nc(CN2CCN(c3cccc(Cl)c3)CC2)nc(N2CCCc3ccccc32)n1	91*	37	17	5	20	46
CC(C)(C)OC(=O)[C@H](Cc1ccccc1)NC(=O)c1[nH]cnc1C(=O)Nc1ccc(Cl)cc1	91*	26	21	-3	22	37
CCCn1nc(C(=O)NNC(=O)CSC(C)C(=O)Nc2cc(C)on2)c2ccccc2c1=O (stereo not drawn)	-2	-8	-2	-2	5	-12
CCOc1cc([N+](=O)[O-])cc(/C=N/NC(=O)c2c(-c3ccccc3)noc2C)c1O	92*	29	-40	-2	-28	10
Cc1ccc(C(C)(C)C)c(OCCCn2ccnc2)c1	0	0	-3	5	-10	10
O=C(O)CN1C(=O)/C(=C\c2cc(Br)ccc2OCc2ccc(F)cc2)SC1=S	?	14	-11	6	23	33
COc1ccc(Oc2nc(-c3ccccn3)ncc2OC)cc1	54*	18	4	0	-13	-24
O=C(O)c1cccc(NC(=S)NC(=O)c2ccc(-c3ccc(Cl)cc3)o2)c1	23	7	8	0	-3	10
COc1ccc(NC(=O)C(OC(=O)c2cnc(C)cn2)c2ccccc2)cc1Cl (stereo not drawn)	51*	14	-12	-3	8	29
N[C@@H](C(=O)N[C@@H]1C(=O)N2C(C(=O)O)=C(Cl)CS[C@H]12)c1ccccc1	105*	-10	-3	-4	3	-5
CN(C)S(=O)(=O)c1cccc(C(=O)OCC(=O)Nc2sccc2C#N)c1	1	22	4	-7	21	14
O=C(Cc1ccccc1[N+](=O)[O-])OCc1cccc([N+](=O)[O-])c1	-1	22	nt	nt	-4	26
CN(CC(=O)Nc1ccc(Cl)cc1)C(=O)CCc1nc2sc3c(c2c(=O)[nH]1)CCCC3	14	-17	nt	1	-16	-16
Cc1ccn2c(Nc3ccccc3C)c(-c3ccccn3)nc2c1	96*	4	-6	-2	39	46
CC(C)(C)OC(=O)N[C@@H](Cc1ccccc1)c1nnc(SCC(N)=O)o1	2	17	-29	1	17	22
CCN(C(=O)N1CCOCC1)c1ccccc1C	0	6	7	-1	6	-5
NC(=O)CCS(=O)(=O)c1ccc(Cl)cc1	1	-2	4	-2	-18	12
O=C(OCn1cncn1)c1ccc(Cl)cc1Cl	-2	8	13	0	-4	6
Cc1ccnc2nc(C(=O)OCC(=O)N(CC(C)C)C3CCS(=O)(=O)C3)nn12 (stereo not drawn)	nt	-8	13	-2	-4	-5
O=C(COc1ccc(Cl)cc1)NCc1nnc(SCC(=O)NC2CCCC2)o1	-15	11	11	-6	-14	-2
Cn1c(O)c(N=NC(=O)C2COc3ccccc3O2)c2ccccc21 (stereo not drawn)	9	22	6	5	21	39
SMILES	SKKanGAS inh	tim10-1 inh	PfHsp90 yeast 2	V-ATPase pHluor	TIM10 inh	tim23-1 inh
C[C@H](NC(=O)[C@@H]1CSC2c3ccccc3C(=O)N21)C(=O)NCc1c(F)cccc1Cl (stereo partly drawn)	-5	5	5	2	10	9
COc1ccccc1-c1cc(-c2ccccc2)nc(SCC(=O)O)c1C#N	84*	13	2	3	11	7
CN1C(=O)/C(=C/c2ccccc2Cl)Sc2ccc(C(=O)N3CCCC3)cc21	99*	35	4	0	3	10
O=C(Nc1ccc(-c2ccc([N+](=O)[O-])cc2)cc1)c1ccccc1F	1	-23	-13	-2	1	-3
O=c1[nH]n(-c2ccccc2)c(=O)c(Cl)c1Cl	-1	33	10	-2	8	24
O=C(N/N=C/c1ccccc1F)c1csc2c1CCCC2	3	9	18	-1	5	-25
O=S(=O)(c1ccc(Br)c2nsnc12)N1CCOCC1	-3	-8	-3	-2	0	6
O=C(N/N=C/c1ccc([N+](=O)[O-])o1)c1cc(-c2ccncc2)nc2ccccc12	8	21	47	6	1	8
CCOc1ccc(/C=N/NC(=S)NC2CC3CC2C2C=CCC32)cc1 (stereo not drawn)	64*	32	-16	0	29	25
O=C1C=CC(=O)N1Cc1ccccc1	-2	37	110*	0	13	20
CCCc1cc(=O)oc2cc(OCC(=O)N(C)C)c(Cl)cc12	-3	-1	0	26*	-1	-2
COc1ccccc1NS(=O)(=O)c1cc(NC(=S)NCC2CCCO2)ccc1C (stereo not drawn)	56*	16	-1	0	5	16
C[C@H](C(=O)CC(=O)OC(C)(C)C)[C@H](O)c1ccccc1	-1	1	-4	5	9	2
CCSC1=N/C(=C\c2ccc(C(=O)O)cc2)C(=O)S1	-1	8	-13	-1	5	11
CC(C)(C)OC(=O)[C@H](Cc1ccccc1)NC(=O)c1nc[nH]c1C(=O)N[C@@H](Cc1ccccc1)C(=O)OC(C)(C)C	70*	13	-1	2	9	12
Cc1ccc(S(=O)(=O)Nc2ccc3cc([N+](=O)[O-])ccc3c2[N+](=O)[O-])cc1	nt	nt	111*	0	nt	nt
Cc1cc(C)c2nc(NNC(=O)c3cc(=O)c4ccccc4o3)sc2c1	85*	12	-69	-2	-30	27
CC(NC(=O)COC(=O)c1ccccc1SCC(=O)N1CCCC1)c1ccccc1 (stereo not drawn)	3	6	nt	2	-4	20
O=S(=O)(c1ccc(F)c(F)c1)N1CCN(CCc2ccccc2)CC1	0	-5	-15	9.6*	4	16
COc1ccc(NC(=O)c2cccs2)cc1	2	-16	-1	21*	3	10
CCCCCCCCC(=O)NNC(=O)c1c(O)c2ccccc2n(CC)c1=O	106*	-21	6	-1	6	32
O=C(Nc1nc2ccccc2[nH]1)c1cccc(Cl)c1	64*	4	-20	1	1	10
